Rows were chosen to be rich in hits. Some 2.3% of all compounds tested hit in one or more screens of this group.
USP1 inh = Inhibitors of USP1/UAF1: Primary Screen. Ubiquitin carboxyl-terminal hydrolase 1 (Homo sapiens), O94782. recombinant USP1/UAF1, Ub-Rhodamine cleavage fluorescence. Potency, µM (doses to about 57.1 µM), for inactives: at the top dose activity change, negative = inhibition, usual class: inhibitors. 0.23% of 390,000 active; further: potency means the concentration at half of the fitted maximal effect; nearly all actives have a fitted effect of over 60% in size
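1 nM enzyme complex + cpd, 15 min RT; start with Ub-Rho 150nM final; kinetic fluorescence ex 480/em 540, 6 reads q60 s. Buffer 50mM HEPES pH 7.8, 0.5mM EDTA, 0.1 mg/ml BSA, 1mM TCEP, 0.01% Tween-20.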
Tau fibril ThT = qHTS for Inhibitors of Tau Fibril Formation, Thioflavin T Binding; Potency, µM (series often up to 57.4 µM), for the others: at the highest dose activity, negative = inhibition, most hits filed as inhibitors; AID 1460, 2008; Microtubule-associated protein tau (Homo sapiens), P10636; recombinant tau K18 P301L, heparin-induced fibrillization, ThT fluorescence; 2.1% of 270,000 active; further: potency means the concentration at half of the fitted maximal effect; nearly all actives have a fitted effect of over 55% in size
Target sequence (P10636 561-689 P618L limits assumed): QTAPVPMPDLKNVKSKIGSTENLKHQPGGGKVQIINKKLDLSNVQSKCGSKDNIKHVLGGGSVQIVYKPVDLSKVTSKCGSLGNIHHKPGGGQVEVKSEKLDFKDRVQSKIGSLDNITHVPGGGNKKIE
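Heparin-induced fibrillization of the P301L-mutant K18 repeat-domain fragment of human tau was followed by ThT binding in quantitative high-throughput format.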
Coupling enz = qHTS Assay for Inhibitors of Fructose-1,6-bisphosphate Aldolase from Giardia Lamblia: Coupling assay counterscreen. activity change, negative = inhibition, % at 58.2 µM, hits read low. 0.67% of 290,000 active. AID 2472, 2010. coupling enzyme system counterscreen, AmpLite Red fluorescence; in the data active means activity change below about -30%
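Final compound at 57.5 uM, incubated 10 min at RT with coupling enzyme reagent (glyceraldehyde-3-phosphate), then 20 min with substrate and AmpLite Red detection. Fluorescence read at 525/598 nm; tests interference with the coupling assay, not aldolase inhibition.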
Tau fluor counter = Counterscreen qHTS for Inhibitors of Tau Fibril Formation, Fluorescence Polarization; tau K18 P301L (four-repeat tau fragment) Alexa594 fluorescence, heparin fibrillization; Potency, µM (doses to about 57.7 µM), for the others: at the highest dose activity change, negative = decrease; 0.93% of 280,000 active; further: potency means the concentration at half of the fitted maximal effect; nearly all actives have a fitted effect of over 55% in size
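Human K18 P301L tau (15 uM unlabeled plus 0.24 uM Alexa 594-labeled, final) in 100 mM sodium acetate pH 7 was mixed with compound and 20 uM heparin and incubated 6 hr at 37 C.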
Tau fibril FP = qHTS for Inhibitors of Tau Fibril Formation, Fluorescence Polarization | Microtubule-associated protein tau (Homo sapiens), P10636 | K18 P301L tau heparin fibrillization, Alexa594 FP, 6 h | Potency, µM (series often up to 57.7 µM), for inactives: at the top dose activity, negative = inhibition, actives largely listed as inhibitors | 0.39% of 280,000 active | AID 1468, 2008; further: potency means the concentration at half of the fitted maximal effect; nearly all actives have a fitted effect of over 55% in size
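Quantitative HTS format: compounds meet 15 uM recombinant K18 P301L tau and Alexa 594-tau tracer in 100 mM sodium acetate pH 7; 20 uM heparin triggers fibrillization at 37 C over 6 hr; FP gives the signal.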
Starred values were filed as active, the others as inactive; i = inactive; u = inconclusive; x = no result shown; ! = repeats disagree; [ ] = dose if it differs, or a comment. Unless noted, the call rests on the fitted dose curve; in most records, active means well fitted curve in the direction sought with a large enough effect; inconclusive means small, poorly fitted or top-dose-only effect, or another doubt; inactive means no such curve, though single readings can be large; an effect the other way counts as inactive or inconclusive. On the % scale 0 is the no-effect control and ±100 the full control effect.

SMILES	USP1 inh	Tau fibril ThT	Coupling enz	Tau fluor counter	Tau fibril FP
CN(c1ccc(O)cc1)c1nc(-c2ccccc2)cs1	-23%	u	1	16µM*[quencher]	u
CC(C)(C)c1cc[n+](-c2nc([O-])sc2C=O)cc1	2%	-9%	-11	-13%	-10%
N#Cc1c(N2CCN(c3ccc(F)cc3)CC2)nc(N)c2c(N)nc3c(c12)CC(=O)N3C1CC1	-15%	9%	-16	7%	11%
COc1cccc(CNC(=O)c2ccc3nc(CCc4ccccc4)oc3c2)c1OC	-27%	-14%	x	-1%	-3%
O=[N+]([O-])c1ccc(-n2nnnc2-c2ccccc2)c([N+](=O)[O-])c1	-9%	14µM*	-24	11µM*[quencher]	u
CC1CC(C)CN(c2ccc(NS(=O)(=O)c3ccccc3)cc2C(=O)O)C1 (centres undefined)	-14%	x	x	x	x
O=C(O)c1ccc2cccc(O)c2n1	6%	-6%	-16	0%	-1%
Cc1cc(C)c2c(=O)n(CC(=O)NCCCN3CCOCC3)sc2n1	-18%	10µM*	3	-21%	16µM*
COc1ccc(NC(=O)Cn2c(SCc3cccc(Cl)c3)nc3ccncc32)c(OC)c1OC	-4%	u	x	14µM*[quencher]	-6%
COc1cc(/C=N/c2oc(-c3ccccc3)cc2C#N)ccc1O	-19%	16µM*	1	u	9%
O=C(NNc1ccc(O)cc1)c1ccc(Br)cc1	-8%	16µM*	1	u	u
O=C(OC1Cc2c(O)cc(O)cc2OC1c1cc(O)c(O)c(O)c1-c1c(C2Oc3cc(O)cc(O)c3CC2OC(=O)c2cc(O)c(O)c(O)c2)cc(O)c(O)c1O)c1cc(O)c(O)c(O)c1 (centres undefined)	x	25µM*	-11	14µM*[quencher]	u
O=C(N/N=C/c1ccc([N+](=O)[O-])o1)c1cc2ccccc2o1	-23%	x	0	-23%	4%
CCN(CC)c1ccc(NC(=O)CN(C)S(=O)(=O)c2cccc3nsnc23)c(C)c1	u	u	x	u	0%
C(=Nc1ccc(N2CCOCC2)cc1)c1c[nH]c2ccccc12	-19%	25µM*	-22	u	-10%
C#CCOCCOCCOCCNc1nc(N2CCOCC2)nc(N2CCN(C(=O)[C@H](Cc3cc4ccccc4[nH]3)n3cc([C@@H](N)C(C)CC)nn3)CC2)n1 (some centres undefined)	45µM*	-8%	6	-5%	-2%
CC(C)c1ccc(NS(=O)(=O)c2ccc3[nH]cc(C(=O)N4CCC(C(N)=O)CC4)c(=O)c3c2)cc1	-27%	-10%	10	-13%	-7%
Cc1ccc(NC(c2nnc(-c3ccccc3)o2)c2ccccc2F)c([N+](=O)[O-])c1 (centres undefined)	7%	u	x	-27%	0%
COc1cc(NC(=O)Nc2cccc(-c3noc(C)n3)c2)cc(OC)c1OC	u	u	x	13µM*[quencher]	17%
CC(=O)C1=C(O)C(=O)N(C)C1c1ccccc1[N+](=O)[O-] (centres undefined)	-21%	16µM*	-13	-14%	u
CCCC(=O)Nc1sc(C)c(-c2ccc(OC)cc2)c1C#N	-10%	-2%	2	-2%	-3%
O=C(Nc1ccc(Br)c(C(F)(F)F)c1)c1ccc(C(F)(F)F)cc1	-14%	x	-9	-28%	22µM*
Cc1ccc(/C=C2/NC(=O)N(c3ccccc3)C2=O)o1	-23%	25µM*	-10	-19%	u
O=[N+]([O-])c1ccc(N/N=C2\CC3CC=CC23)c([N+](=O)[O-])c1 (centres undefined)	-24%	u	0	u	7%
CSc1ncccc1C(=O)OCC(=O)NC1CCCCC1	-15%	x	x	x	x
CC1=NN(C(N)=S)C(=O)C1N=Nc1c(Br)cc(Br)cc1Br (centres undefined)	-18%	x	9	x	x
COc1ccc(NC(=O)c2c(NCc3cccs3)sc3c2CCCCC3)c(OC)c1	-17%	25µM*	x	u	u
Oc1c(/C=N/c2ncn[nH]2)ccc2ccccc12	-25%	28µM*	-29	-27%	u
Oc1ccc(Nc2nc(-c3ccccc3)nc3ccccc23)cc1	0%	x	1	x	x

Source: PubChem (National Center for Advancing Translational Sciences (NCATS))
